# In the supplement of paper PMC6555819:
# Key:
# Assay in all cases: PBM binding z-score (relative to random genomic background probes); higher = stronger binding; sequences stand for … in GC…GCGATTGACAGCGTAGAATGAAGG
# [1] = tested on: PPARg:RXRa DBDmut IVT, anti-RXR (DBD mutation: RXRa K156A/R161A, NR concentration 270 nM, RXRa partner concentration 90 nM)
# Procedure, shortened: (§1)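 Random background probes are the reference for binding z-scores. These scores derive from regression-normalized fluorescence on custom Agilent 4×180K protein-binding microarrays incubated 1 h with ligand-free nuclear receptor dimers. Binding was detected with antibodies against each partner (one per run).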
# [2] = tested on: PPARg:RXRa IVT, anti-PPARg (NR concentration 270 nM, RXRa partner concentration 90 nM)
# Procedure, shortened: as §1
# [3] = tested on: PPARg DBDmut:RXRa IVT, anti-PPARg (DBD mutation: PPARg1 K132A/R137A, NR concentration 270 nM, RXRa partner concentration 90 nM)
# Procedure, shortened: as §1
# [4] = tested on: PPARg DBDmut IVT, anti-PPARg (DBD mutation: PPARg1 K132A/R137A, NR concentration 270 nM)
# Procedure, shortened: as §1
# [5] = tested on: PPARg homodimer (NR concentration 180 nM)
# Procedure, shortened: as §1
# [6] = tested on: PXR:RXRa (NR concentration 270 nM, RXRa partner concentration 90 nM)
# Procedure, shortened: as §1
# [7] = tested on: PXR homodimer (NR concentration 270 nM)
# Procedure, shortened: as §1
# [8] = tested on: RARa:RXR (NR concentration 270 nM, RXRa partner concentration 90 nM)
# Procedure, shortened: as §1
# [9] = tested on: RARa homodimer (NR concentration 270 nM)
# Procedure, shortened: as §1
# [10] = tested on: RARb:RXRa (NR concentration 270 nM, RXRa partner concentration 90 nM)
# Procedure, shortened: as §1
Sequence,PBM binding z-score [1],PBM binding z-score [2],PBM binding z-score [3],PBM binding z-score [4],PBM binding z-score [5],PBM binding z-score [6],PBM binding z-score [7],PBM binding z-score [8],PBM binding z-score [9],PBM binding z-score [10]
GCAGACAGGTGAAACGCAGGGAACTCAGGGTGGC,0.902,0.213,0.0548,-0.787,0.0817,-0.255,-0.624,0.127,-0.901,0.545
CGAACTAAGTCAGAACAGGACAGTGAAGGATGAT,0.607,0.0567,0.659,0.276,0.404,-0.17,0.204,0.137,0.452,-0.103
AGAATGAGGTTATTAAGATCAGGAAATTGCGGTC,2.71,2.49,1.18,0.481,0.657,1.3,0.566,1.3,0.579,1.42
TCTGCTCGGTCAGTTGGTCAGCTAACGAGCTGCC,0.685,0.74,-0.215,0.0745,-0.826,-0.447,-1.11,-0.352,-1.55,1.73
TCTCGGAGGACACGAATGGTCAGAGCTCGACATC,1.33,-0.256,-0.6,-0.622,-0.755,-0.324,-0.617,-0.159,-0.635,1.5
TCGAGTAGGTGACCAATGGGGCATTCAGCTTTCT,4.22,3.6,-0.451,-1.19,-0.701,-0.233,-1.05,-0.0879,-1.72,0.567
CCAACTGGGCCACGAAAGGTCATTGATTCAGTGA,5.74,5.79,-0.114,-0.318,3.56,5.23,1.31,5.31,1.12,4.02
TAGCCTAGGTCATGGGACAGTATACCACGCGAAC,1.93,3.38,0.841,0.664,2.06,1.99,-0.252,2.89,0.415,3.88
CCTTACGGGTCAATGTTATAGCACGGGTGGTACG,1.71,2.59,0.14,0.289,1.3,2.45,-0.0609,3.35,0.558,3.57
CGTCCAAGGTCAGAGGAGGTCAGTGAAGACAGAT,1.93,3.41,0.0529,-0.477,3.97,6.58,2.7,5.37,1.91,5.22
AGAATGAGGTTATTAACATCAGGGAATTGCGGTC,2.7,2.3,0.432,0.815,0.441,1.18,0.616,1.36,0.203,1.2
CTACCAAAGTGAACAAGGTCGTTGATTACTATTC,0.74,0.473,0.238,0.295,0.64,1.76,1.48,1.47,0.789,0.821
CCTATTAGTTGACCATAAGGGGAACCGAAGCTCG,0.601,0.106,0.62,0.755,1.54,0.541,0.854,0.248,2.37,0.582
AGAGTGAGGTTATTAAGATCAGGGAATTGCGGTC,0.817,0.889,0.661,0.468,2.05,1.43,1.67,1.5,1.44,1.7
CATACAGGGTCAGCTAGTCCAGAGTAGGGACGGC,1.14,2.25,0.656,0.108,1.92,2.36,-0.00687,2.91,0.913,3.94
TCATATAGGAAAACAGGTGAAAGTCCGTAAGTTA,2.83,1.11,0.0218,0.116,0.804,0.845,0.476,1.14,1.74,0.355
CCGGCTAGGTCAATGGTCAGCTAAAGCAGCTCGC,3.12,2.61,-1.05,-0.801,0.684,0.817,-0.491,1.75,0.248,3.8
TCGAGTAGTTTAGTCGGGGCATTCAGCCAACATA,1.24,-0.182,-0.281,-0.699,-0.472,0.139,-0.0137,0.146,-0.408,0.0588
GTACCAAGGTGAATTGGTCGTTGATGAGTAGGCG,1.6,1.85,0.108,0.076,-0.163,-0.436,-0.573,-0.15,-0.635,1.17
GTACCAAGGTGAATAGGTCGTTGCTGAGTAGGCG,1.82,2.55,-0.221,0.00615,0.964,0.496,-0.427,1.55,-0.268,1.96
CAAACTAGGTCAAGAGGTCATAGTCCGCTTCCCG,8.3,8.47,3.3,2.09,5.93,5.98,2.28,7.42,2.36,5.19
CAAACTAGGGCAAGGTCAAAGTCGGTTTGTGCCA,7.65,7.58,2.3,3.24,3.66,4.71,1.95,4.96,2.12,4.14
GCCTATAGGTAATACAAGGTGAAAGTCCGATTGT,1.99,1.53,0.858,0.233,0.234,0.642,0.00334,0.994,-0.186,0.666
CCGACTGGGGCAGAAGGGTTACCATACCATCCGG,1.09,1.56,-0.531,-1.22,0.108,-0.0806,-0.804,0.392,-0.582,0.984
CGAACTAGGTCAGTACAGGACAGTGAAGGATGAT,7.48,7.01,0.814,0.573,1.07,0.911,-0.456,0.671,0.153,3.04

Sequence,PBM binding z-score [1],PBM binding z-score [2],PBM binding z-score [3],PBM binding z-score [4],PBM binding z-score [5],PBM binding z-score [6],PBM binding z-score [7],PBM binding z-score [8],PBM binding z-score [9],PBM binding z-score [10]
CTACCAAGGTGAACAAAGTCGTTGATTACTATTC,2.31,2.45,0.74,0.992,0.58,0.262,0.0608,0.544,0.222,1.42
CAAACTAGGTCAAGGTCAAAGTTGGTTTGTGCCA,8.46,8.73,4.69,4.12,4.93,5.28,2.75,5.45,1.94,5.19
ACACCAAGGTGATCGTGAGGTCGTTGATACTAAC,0.605,1.04,-0.599,0.153,0.72,2.98,1.07,2.18,0.0851,1.47
TCATATAGGTAAATGCTAGATGAAAGTCCGATCT,3.61,1.84,0.931,1.42,-0.0567,0.422,0.0659,0.328,0.951,0.201
CCTTCTGGGCCACGAAAGGTCATTGATTCAGTGA,5.63,5.14,1.99,2.08,5.35,5.74,1.61,5.44,2.53,4.21
CCGACTGGGGCAAAAGTTACCATACTCAGTACGA,4.08,3.59,-0.127,-0.288,0.506,-0.414,-0.137,-0.0334,-0.135,0.202
ACAGACAGGTGAGTGAAGGTAACTCAGCTGGACG,0.432,0.804,0.0951,0.079,-0.0829,-0.379,-0.472,0.0819,-0.173,0.67
ACCTCTAGGTAAAGATAGTTCAGTGAATGCAAAT,2.21,1.04,-0.152,0.355,-0.326,0.747,0.128,0.271,-0.309,0.426
CAAACTAGGTCACAGAGGTCAAAGTCCGTGCGTA,8.82,9.1,2.19,1.15,5.68,6.96,11.2,7.51,3.31,5.25
AGAATGAGGTTACCATAGATCAGGGAAACGCTTG,3.38,3.18,0.359,0.63,0.136,0.897,0.179,1.54,0.172,1.79
TCGAGTAGGTTAGTCGGGGCATTAAGCCAACATA,2.22,1.85,-0.456,0.127,0.173,0.149,-0.182,0.471,-0.436,0.306
CCTTACGGGTCACTGACAGGTTATACCATTTGGA,3.69,3.72,0.775,0.106,2.46,3.75,0.348,4.53,1.11,4.14
CGAACTAGGTCATTGACAGGACTGTGAATAGTAA,7.96,8.16,2.42,3.75,1.48,1.11,0.155,1.81,-0.0382,3.43
CTACCAAGGTGAATAAGGTCGTTGATTACTATTC,1.82,2.39,0.0322,-0.387,0.714,2.37,2.32,2.44,0.949,1.71
ACTCGGAGGACAAAAGTCAGAGCTACGCCAGTGA,0.176,-0.114,-1.08,-0.828,0.0197,-0.626,-0.332,-0.564,-0.279,0.928
CTCGAAAGGTCGGTGGAGGTGAGTATACGGATAA,0.0934,0.827,1.01,-0.175,1.03,2.39,-0.0117,2.63,0.0288,2.89
GGAACGAGGGCAAGGTGATAGCAGAGTTTGATGG,3.43,3.26,-0.452,-0.737,0.922,0.851,1.06,0.793,0.23,2.78
CCTACTGGGCCAAGGTCATGGATCAGTCAAAGCA,3.36,4.9,-0.856,-0.00696,0.941,3.26,0.388,3.81,0.247,3.53
CGAAATAGGTCATCCAGGACAGTGAATACATTGA,7.78,7.89,2.68,2.13,2.1,3.15,1.18,3.92,1.27,4.59
TCTTGTAGACCAAAGGTTAAGAAAGCCGAAGCCT,2.06,3.9,0.87,0.749,0.811,1.58,-0.8,2.39,-0.178,2.03
TGAATGAGGTTATAAGATTAGGGAACGTTGCAAA,1.08,1.82,0.868,0.168,0.438,0.788,0.176,1.31,0.154,1.15
CTGACTGGGGCAAAGGTTACCATACTCAGTACGA,6.27,6.51,0.767,0.374,1.19,2.61,0.266,4.17,0.228,2.67
ATATGTAGGTTACATCCGGGTCAGTCAGGCTATG,7.52,7.34,2.22,1.82,1.39,2.01,0.364,2.42,0.784,1.96
ACTCGAAGGACAAAGGTCAGAGCTACGCCAGTGA,0.648,3.42,-0.0022,-0.263,2.57,3.58,0.743,4.28,0.861,4.7
